# About 83,000 compounds went through this panel and 20% of them were active in at least one assay; those are over-represented in the sample as a whole.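 Assay: single dose, 48 h. Readout: percent growth (0 = no net growth; negative = cell death). Active: <10.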 A number with no mark means an inactive call. Active and inactive are the calls of the source.
# System: HL-60(TB) leukemia
# Test: NCI-60 one-dose screen, 48 h (100 = growth as untreated, 0 = no growth, -100 = all killed)
# Conditions: 10 µM unless noted
row,SMILES,growth
1,CC(C)(C)CC(N)=O,120%
2,CCN(CC)c1ccc(/C=C2\Oc3ccc(O)c(I)c3C2=O)cc1,18.5%
3,CC[C@H](CC[C@@H](C)[C@H]1CC[C@H]2[C@@H]3/C(=C/c4cccnc4)C(=O)C4=CC(=O)CC[C@]4(C)[C@H]3CC[C@]12C)C(C)C,64.6%
4,Cc1csc(Nc2nc(-c3cccc(Br)c3)nc(C(Cl)(Cl)Cl)n2)n1,9.61% (active)
5,Cc1sc2nc(NCCN)[nH]c(=O)c2c1C,115%
6,O=C(O)Cc1ccc(O)c(O)c1,82.1%
7,CCC1=C(c2ccc(OC)cc2)C(C)(C)Oc2cc(O)c(CN3CCCC3)cc21,85%
8,O=C1/C(=C\c2cccn2Cc2ccccc2)c2ccccc2N1c1c(Cl)cccc1Cl,71%
9,CC(=O)NNC(=S)/N=C\C(C(=O)c1ccccc1)=C(/O)c1ccccc1,103%
10,COc1ccc(OCC(O)CN2CCN(c3ccc(Cl)cc3)CC2)cc1 (centres undefined),105%
11,Cn1c2ccccc2c2nnc(N/N=C/c3ccccn3)nc21,-46.1% (active)
12,CCOC(=O)c1ccc(NC(=O)N2CC(C)OC(C)C2)cc1 (centres undefined),92.8%
13,O=C(Nc1ncc([N+](=O)[O-])s1)c1cccc([N+](=O)[O-])c1,2.45% (active)
14,Nc1[nH]nc2nc(-c3ccccc3)n3c4ccccc4nc3c12,97.5%
15,COc1cc(/C=C\c2cc(OC)c(OC)c(OC)c2)cc(NC(=O)/C=C/c2cc(OC)c(OC)c(OC)c2)c1OC,-6.4% (active)
16,CSc1nn(-c2ccccc2)c2ncnc(Oc3ccc(C)cc3)c12,98.3%
17,c1cc(-c2ccc3c(c2)OCO3)n2nccc2n1,98.4%
18,CCOC(=O)c1c(NC(=O)CSc2n[nH]c3nc4ccccc4n23)sc(CC)c1C,97.9%
19,C#CCNC(=O)CC[C@@H](C)[C@H]1CC[C@H]2[C@@H]3CC[C@@H]4CC(=O)CC[C@]4(C)[C@H]3CC[C@]12C,-30% [100 µM] (active)
20,C=C1C(=O)O[C@H]2[C@H]1CC/C(COC(=O)/C=C\C(=O)NCc1ccc(Cn3c(=O)sn(CCCl)c3=O)cc1)=C\CC[C@@]1(C)O[C@@H]21,-19.4% (active)

row,SMILES,growth
1,COc1ccc(/C=C(\C#N)n2nnc3c(F)cccc32)cc1,-5.39% (active)
2,O=C1/C(=C/c2ccccc2)CCC/C1=C\c1ccccc1,97.8%
3,C#Cc1cccc(NC(=O)c2ccc(Cl)cc2Cl)c1,72.5%
4,CCCC/C=N/NC(=S)NCc1ccccc1,105%
5,C=CC(=O)N1CCN(c2ccc3cccc(NC(=O)c4cnc(C)cn4)c3n2)CC1,26.6%
6,CS(=O)(=O)Nc1cc(-c2ccc3ncnc(Nc4ccc5c(cnn5Cc5ccncc5)c4)c3c2)cnc1Cl,15.4%
7,O=C(C(Br)Br)C(Br)C(Br)c1ccccc1 (centres undefined),88.8%
8,CCc1oc2ccccc2c1C(=O)c1cc(I)c(O)c(I)c1,10.1%
9,COc1cc(/C=C/C(=O)c2c(C)nc3ccccc3c2C)ccc1OCCCCOc1cc2c(cc1OC)C(=O)N1CCC[C@H]1C=N2,-34.1% (active)
10,Cc1c(-c2cnc3ccc(Cl)cc3c2C(=O)O)nnn1-c1ccc(Cl)cc1,96.2%
11,COc1cc(/C=N/NC(=O)c2ccc(-n3cc(-c4ccccc4)nn3)cc2)cc(OC)c1OC,101%
12,Cc1nc2nc(N)nc(N)c2nc1C,94.2%
13,O=C(O)c1cccc2c1-c1ccccc1C2=O,106%
14,CN1C(=O)N(C)C2NC(N/N=C/c3ccccc3)=NC21 (centres undefined),99.6%
15,COc1cc(O)c2c(=O)c3c(CC=C(C)C)cc(OC)c(O)c3oc2c1,-15.9% (active)
16,Cc1ccc2cnc(N)c(C#Cc3cc(C(=O)Nc4ccc(CN5CCN(C)CC5)c(C(F)(F)F)c4)cnc3C)c2c1,30%
17,Nc1cc(-c2ccccc2)ccc1O,49.7%
18,c1csc(-c2nc(-c3cc4ccccc4c(N4CCOCC4)n3)cs2)c1,121%
19,CC(=O)OC1Oc2cc(C)c(C)cc2-c2oc(=O)c(-c3cc4ccc(N(C)C)cc4oc3=O)cc21 (centres undefined),25.6%
